From PubChem BioAssay AID581 (PCMD, 2007)
Screen size: about 62,000 compounds; about 95 (0.2%) were called active. Shown is part of a subset that was picked to be rich in actives. A number with no mark means an inactive call.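 The calls were made as follows: active = inhibition above 20% in each of the two mixture wells holding the compound; inactive = inhibition of 20% or less in either well.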

molecular target: Cathepsin G (Homo sapiens) (UniProt P08311); experiment: blockers of neutrophil cathepsin G protease – biochemical, pooled compound mixtures, AMC fluorescence, primary screen (AID 581); conditions: purified enzyme, AMC-tetrapeptide fluorescence, active compounds read high, screened at 5 µM (by protocol);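 also: 0% = enzyme control without mixture and 100% = blank lacking enzyme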
Sequence (P08311 21-244 limits assumed): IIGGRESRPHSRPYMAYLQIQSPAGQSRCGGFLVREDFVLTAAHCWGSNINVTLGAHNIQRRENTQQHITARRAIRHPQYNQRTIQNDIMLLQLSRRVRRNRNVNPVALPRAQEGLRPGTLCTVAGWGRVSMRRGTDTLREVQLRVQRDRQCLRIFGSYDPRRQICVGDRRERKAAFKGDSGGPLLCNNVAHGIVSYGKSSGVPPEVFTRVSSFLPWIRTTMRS

Structure (SMILES)	inhibition
CC1(N2CCOCC2)CC2(O)C(=[N+]1[O-])CCc1nonc12 (configuration not stated)	11.9%
O=C(CSc1nnc(-c2ccoc2)o1)N1CCOCC1	1.64%
CCOC(=O)c1ccc(NC(=O)Cn2nnc(-c3ccc(C)cc3)n2)cc1	-7.1%
CCN(CC(=O)Nc1ccc2c(c1)OCCO2)Cc1cc(=O)oc2cc(C)c(C)cc12	1.52%
CSc1ccc(S(=O)(=O)Nc2cccc(F)c2)cc1	-1.91%
CN(C)/C=C1/Nc2ccccc2C1=O	-0.82%
CN(Cc1ccccc1)C(=O)CCNC(=O)Cn1cnc2ccccc2c1=O	-3.7%
CCSC1=C(C#N)C(=O)n2c1cc1c2CCCC1	0.675%
COc1ccc(C2C(C#N)=C(N)Oc3cc(N)ccc32)cc1OC (configuration not stated)	-2.81%
CCCOc1ccc(N2CC(C(=O)Nc3ccccn3)CC2=O)cc1 (configuration not stated)	1.22%
CN(C)c1ccc(CNC23CN4CN(CN(C4)C2)C3)cc1	-0.235%
COCCCN1C(=O)c2ccc(C(=O)Nc3ccc(OC)cc3OC)cc2C1=O	-4.08%
Cc1ccc(CNC(=O)C2CCCN(S(C)(=O)=O)C2)cc1 (configuration not stated)	-3.54%
N#CC1=C(N)Oc2n[nH]c(CSc3ccccc3)c2C12C(=O)Nc1ccccc12 (configuration not stated)	13.8%
COc1ccc(C(=O)n2nc(-c3ccc(Cl)cc3)nc2N)cc1OC	37.8% (active)
CCC(C)n1[nH]c(=O)cc1N (configuration not stated)	0.53%
c1ccc2c(c1)OCC(c1nn3cnnc3s1)O2 (configuration not stated)	1.56%
Cc1cc(NC(=O)CN2CCC(O)(c3cccc(F)c3)CC2)no1	5.96%
CCOc1cc(CO)ccc1OCC(=O)N1CCCCC1	4.5%
CC1CCCC(C)N1C(=O)CN1CCN(c2nc(-c3ccc(F)cc3)cs2)CC1 (configuration not stated)	-39.9%
Cc1noc(C)c1C(=O)Nc1ccccn1	-18.6%
COCCNc1nc(-n2nc(C)cc2C)nc2sc3c(c12)CCCC3	-7.79%
O=C1N=C(N2CCOCC2)CS1	-2.67%
COc1ccc(C2C(C#N)=C(N)Oc3n[nH]c(C)c32)cc1CN1CCN(c2ccc(F)cc2)CC1 (configuration not stated)	-3.59%
COc1ccc(-c2nc(CS(=O)CC(=O)N3CCc4ccccc4C3)c(C)o2)cc1 (configuration not stated)	2.91%

Structure (SMILES)	inhibition
COc1cccc2cc(C(C)N(CCCN3CCOCC3)C(=O)Nc3ccc(Cl)cc3)oc12 (configuration not stated)	1.68%
O=C(O)CSC(NC(=O)c1cccnc1)(C(F)(F)F)C(F)(F)F	4.23%
O=C(CCCn1c(=O)oc2ccccc21)Nc1cccnc1	-1.41%
CNC(=O)n1ccc(C(=O)N2CCCCC2)n1	11%
CCCCn1nc(C(=O)N2CCc3ccccc32)c2ccccc2c1=O	-0.085%
Cc1ccc2cc3cc(C(=O)N4CCCCCC4)oc3nc2c1	8.2%
COc1ccccc1C(=O)n1nc(-c2ccccc2)nc1N	7.93%
Cc1c(C(=O)OCC(=O)N(CCC#N)c2ccccc2)oc2c1ccc1ccccc12	10.9%
Cc1ccc(-n2c(N)c(C(=O)N3CCOCC3)sc2=S)c(C)c1	11.4%
O=C1CC(c2ccccc2)CC(O)=C1C=NCCN1CCOCC1 (configuration not stated)	14.8%
COc1ccc(OC)c(C(=O)c2coc3ccc(OC)cc23)c1	-10.9%
COc1ccc(N(Cc2cc3cc(OC)ccc3[nH]c2=O)S(C)(=O)=O)cc1	-3.1%
COc1ccc(C(=O)Cn2nnc(-c3ccc(N4CCOCC4)cc3)n2)cc1OC	2.19%
CCC1SC2=NCCN2C1(O)c1ccc(Cl)cc1 (configuration not stated)	1.99%
CSCCC1NC2(C(=O)Nc3ccc(Cl)cc32)[C@@H]2C(=O)N(C3CCCC3)C(=O)[C@H]12 (some centres not stated)	17.3%
O=C(c1ccco1)N1CCN(C(=O)C2CC(c3ccc(F)cc3)=NO2)CC1 (configuration not stated)	2.3%
CCCc1nc2ccccc2c(=O)n1/N=C/c1ccc(O)c(O)c1	2.2%
C1=C(N2CCOCC2)/C(=C/c2nc3ccccc3[nH]2)CC1	12.8%
Cn1c(=O)[nH]c(=O)c2c1nc(N(CCO)Cc1ccccc1)n2Cc1ccccc1Cl	5.71%
CC(=O)N(CC1CCCO1)C1(C(=O)NC2CCCC2)CCCCC1 (configuration not stated)	10.3%
Cc1nnc(SCC(=O)NCCOc2ccc(Cl)cc2)n1-c1ccccc1	6.24%
CCCNC(=O)Nc1ccccc1C(=O)Nc1ccc(OC)cc1	4.04%
CCc1nc(Nc2ccc3nccnc3c2)c2oc3ccccc3c2n1	-2.89%
C/C(N)=C(\C#N)C(=O)NCCc1ccccn1	2.5%
CC(C)C(=O)Nc1cccc(C(=O)Nc2ccc3c(c2)OCO3)c1	10.1%

Structure (SMILES)	inhibition
CC1(C)CC(=O)C(C=NCCC2=CCCCC2)=C(O)C1	6.17%
CCOc1ccc(C(=O)N(Cc2ccc(N(C)C)cc2)C2CCS(=O)(=O)C2)cc1 (configuration not stated)	7.67%
O=C(CCN1C(=O)COc2ccccc21)NCCCN1CCN(c2ccc(F)cc2)CC1	-3.54%
Cc1ccc(N2C(=O)c3oc4ccccc4c(=O)c3C2c2cccnc2)nc1 (configuration not stated)	10.5%
CCOC(=O)CSc1nnc(-c2ccncc2)o1	7.88%
O=C(CCCC(=O)N(CC(=O)NC1CCCC1)Cc1ccccc1Cl)Nc1ccccn1	7.61%
O=c1nc(N2CCOCC2)nc2n1CCO2	1.08%
COc1ccccc1N1CC(O)=C(c2nc3ccccc3s2)C1=N	-0.35%
O=C(Nc1ccc2c(c1)OCO2)C1CC(c2c(F)cccc2Cl)=NO1 (configuration not stated)	9.79%
COc1ccc2c(c1OC)C(=O)N(c1ncn[nH]1)C2	-3.84%
CC1(C)Cc2ccccc2-c2nc(CN3CCOCC3)[nH]c(=O)c21	3.33%
Cc1cc(C(F)(F)F)nn1-c1nc(-c2ccco2)cc(C(F)(F)F)n1	-9.21%
Cc1cccc(NC(=O)CSc2nnc(CCCCCNC(=O)OC(C)(C)C)o2)c1C	6.06%
NC(=O)C1(N2CCCCC2)CCN(C(=O)c2ccc(C#Cc3ccccc3)o2)CC1	11.6%
COc1ccc(S(=O)(=O)NC2(C(F)(F)F)N=C3SCCN3C2=O)cc1 (configuration not stated)	11.4%
CCC(=O)N1CCc2cc(S(=O)(=O)NC(C(=O)N3CCc4ccccc4C3)C(C)C)ccc21 (configuration not stated)	4.46%
COc1cccc(N(C(=O)c2ccn[nH]2)C2(C(=O)Nc3c(C)cccc3C)CCCCC2)c1	8.21%
O=C(c1ccco1)N1CCN=C1SCc1cccc(Cl)c1	-1.57%
O=C(CC1CCCCC1)Nc1c2c(nn1-c1ccc(F)cc1)CS(=O)(=O)C2	-0.2%
CC(=O)CCS(=O)(=O)c1ccc(C)c(C)c1	-14.8%
CCc1nc2oc3ccccc3c(=O)c2c(=O)n1Cc1ccc(OC)cc1	-20.5%
COCC(=O)Nc1nnc(COc2ccccc2)s1	-21.9%
CCC(C)Sc1nc(C)nc2c1c(=O)n(C)c(=O)n2C (configuration not stated)	8.64%
CCOC(=O)CNC(=O)CSc1nnc(-c2cccc(OC)c2)n1CC	-5.21%
O=C(NC1(C(F)(F)F)N=C2SCCN2C1=O)c1ccco1 (configuration not stated)	3.45%

Structure (SMILES)	inhibition
Cc1cc2c(cc1C)NC(c1ccccn1)C1=C(CC(C)(C)CC1=O)N2 (configuration not stated)	9.5%
Cc1cccc(NC(=O)C2CCN(S(=O)(=O)c3cccc4cccnc34)CC2)c1	10.6%
CCN(c1ccc2c(c1)OCO2)S(=O)(=O)c1cc(Br)cc2c1N(C(=O)C1CC1)CC2	2.07%
CC1(C)CC(=O)C=C(NC2CC(C)(C)NC(C)(C)C2)C1	6.34%
CC1CN(C2CCCCC2)c2nc3c(c(=O)n(C)c(=O)n3C)n2C1 (configuration not stated)	-2.58%
C[C@H](NC(=O)NCCc1ccccc1)C(=O)O	2.02%
O=C(CN1CCOCC1)N1CCCc2c1c(=O)oc1ccc(OCc3ccccc3)cc21	-5.32%
O=C(Nc1ccc(S(=O)(=O)N2CCCC2)cc1Cl)C1=COCCO1	-0.78%
COc1ccccc1N1CCN(CCCCOc2ccc(F)cc2)CC1	13.1%
O=C(NCCCN1CCCCCC1)c1ccc(N2CCCC2=O)cc1	1.79%
CSc1nsc(SC)c1NC(=O)OC1CCCCC1	7.19%
CCOC(=O)c1c(NC(=O)CSc2nnc(Cc3csc(N)n3)n2C)sc(C)c1C	-4.19%
NC(=O)CCCC1=NS(=O)(=O)c2ccccc2N1	4.5%
COCCNC(=O)C(C#N)c1nc2ccccc2nc1N1CCN(Cc2ccc3c(c2)OCO3)CC1 (configuration not stated)	8.39%
CN(C(=O)c1ccccn1)c1nnc(-c2ccccn2)s1	10.6%
COc1ccc2c(c1)CCc1c(C(=O)N3CCc4ccccc4C3)noc1-2	35% (active)
Cc1cc(Br)ccc1NC(=O)C1CCCO1 (configuration not stated)	9.61%
Cn1c(SCc2c(F)cccc2Cl)nnc1-c1cnccn1	3.17%
CCOC(=O)C1CCCN(C(=O)c2ccc(CS(=O)(=O)c3ccc(Br)cc3)o2)C1 (configuration not stated)	7.41%
COc1ccc(OCCCON2C(=O)c3ccccc3C2=O)cc1	-4.08%
COc1ccc(C)c2sc(=NC(=O)c3ccc(C#N)cc3)n(C)c12	1.85%
COc1ccc2c(c1)CCc1c(C(=O)Nc3c(C)n(C)n(-c4ccccc4)c3=O)noc1-2	34.3% (active)
